The campaign covered roughly 360,000 compounds. About 11,000 (3.1%) were called active. Inconclusive results (about 4%) are left out. No cut-off for these calls is given here. Only a selection was taken, and actives are over-represented in it overall.
Each compound was assayed against Thioredoxin glutathione reductase (Schistosoma mansoni) (UniProt Q962Y6) (assay: qHTS Assay for the Inhibitors of Schistosoma Mansoni Peroxiredoxins. [Related pubchem assays: 1011 (Confirmation Concentration-Response Assay for Inhibitors of the Schistosoma mansoni Redox Cascade ), 448 (Schistosoma Mansoni Peroxiredoxins (Prx2) and thioredoxin glutathione reductase (TGR) coupled assay)]).
Type: functional
In the case of `CC(=O)N1CCc2cc(S(=O)(=O)Nc3ccc(C)cc3)ccc21`, the Potency is reported as 316 µM (active). For `Cl.N[C@@H](CCC(=O)O)C(=O)O`, the Potency was 5.01 µM (active). `Nc1c2c(nn1-c1ccc(C(=O)O)cc1)CNC2` was tested, and the Potency was “inactive”. In the case of `Cc1ccc(CNC(=O)C(NS(=O)(=O)c2cccc3nsnc23)C(C)C)cc1` (stereo unspecified), the Potency is reported as “inactive”. `Cc1c(C(=O)N2CCCCC2)c(S(=O)(=O)NCCc2ccc(Cl)cc2)c(C)n1C` was tested, and the Potency was “inactive”. In the case of `Cc1ccc(CNC(=O)C(=O)NCC2OCCN2S(=O)(=O)c2ccc3c(c2)OCCO3)cc1` (stereo unspecified), the Potency is reported as 631 µM (active).

Reference: ChEMBL document CHEMBL1201862, “PubChem BioAssay data set” (2004)
